Test results taken from PubChem BioAssay AID1159580 (chemical genetic matrix, 2015).
Hit rate of the full screen: of about 5,500 compounds, about 2,000 (36%) were called active. Not shown: some 18% with an inconclusive outcome. Rule as the data show it: active = normalized growth mostly below about 0.91 (no sharp cut-off); inconclusive = no clear call, values can overlap the other calls; inactive = mostly above about 0.92. The list shows a part of the results.

Assay: chemical genetic growth profiling, strain panel (AID 1159580);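 also: tested at 20 µM; growth read once vehicle control cultures reached saturation at 30 °C; 1 = growth at the plate median or of vehicle wells; lower values mean less growth of the strain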
Conditions: growth OD

Measured: normalized growth

O=C(O)/C=C/c1ccc(O)c(O)c1
inactive: S. cerevisiae deletion strains, locus YJR043C, strain POL32, active compounds read low 1.01 | S. cerevisiae deletion strains, locus YJR066W, strain TOR1, active compounds read low 0.95 | S. cerevisiae deletion strains, locus YKL009W, strain mrt4, active compounds read low 1.05 | S. cerevisiae deletion strains, locus YKL068W, active compounds read low 1.01 | S. cerevisiae deletion strains, locus YKL085W, strain MDH1 (second series), active compounds read low 1.02 | S. cerevisiae deletion strains, locus YKL085W, strain MDH1, active compounds read low 1.02 | S. cerevisiae deletion strains, locus YKL160W, strain elf1, active compounds read low 1 | S. cerevisiae deletion strains, locus YKL190W, strain CNB1, active compounds read low 1.01 | S. cerevisiae deletion strains, locus YKR001C, strain vps1, active compounds read low 1 | S. cerevisiae deletion strains, locus YKR026C, strain gcn3, active compounds read low 1 | S. cerevisiae deletion strains, locus YKR091W, strain srl3, active compounds read low 1 | S. cerevisiae deletion strains, locus YLL001W, strain dnm1, active compounds read low 0.992 | S. cerevisiae deletion strains, locus YLL026W, active compounds read low 0.992 | S. cerevisiae deletion strains, locus YLL041C, strain sdh2, active compounds read low 1 | S. cerevisiae deletion strains, locus YLR027C, strain aat2, active compounds read low 0.989 | S. cerevisiae deletion strains, locus YLR039C, strain RIC1, active compounds read low 1.01 | S. cerevisiae deletion strains, locus YLR058C, strain SHM2, active compounds read low 1.01 | S. cerevisiae deletion strains, locus YLR102C, strain apc9, active compounds read low 1.01 | S. cerevisiae deletion strains, locus YLR113W, strain HOG1, active compounds read low 0.985 | S. cerevisiae deletion strains, locus YLR221C, strain rsa3, active compounds read low 1 | S. cerevisiae deletion strains, locus YLR258W, strain gsy2, active compounds read low 0.999 | S. cerevisiae deletion strains, locus YLR262C, strain YPT6 (second series), active compounds read low 0.993 | S. cerevisiae deletion strains, locus YLR262C, strain YPT6, active compounds read low 0.998 | S. cerevisiae deletion strains, locus YLR268W, strain sec22, active compounds read low 1.03 | S. cerevisiae deletion strains, locus YLR320W, strain mms22, active compounds read low 1.02 | S. cerevisiae deletion strains, locus YLR330W, strain CHS5, active compounds read low 1.02 | S. cerevisiae deletion strains, locus YLR342W, strain FKS1 (second series), active compounds read low 1.07 | S. cerevisiae deletion strains, locus YLR342W, strain FKS1, active compounds read low 1.01 | S. cerevisiae deletion strains, locus YLR357W, strain rsc2, active compounds read low 1.01 | S. cerevisiae deletion strains, locus YLR370C, strain arc18, active compounds read low 1 | S. cerevisiae deletion strains, locus YLR371W, strain rom2, active compounds read low 1.01 | S. cerevisiae deletion strains, locus YLR384C, strain iki3, active compounds read low 0.999 | S. cerevisiae deletion strains, locus YLR418C, strain cdc73, active compounds read low 1.05 | S. cerevisiae deletion strains, locus YML016C, strain PPZ1, active compounds read low 1.01 | S. cerevisiae deletion strains, locus YML032C, strain rad52, active compounds read low 0.998 | S. cerevisiae deletion strains, locus YML120C, strain ndi1, active compounds read low 1.01 | S. cerevisiae deletion strains, locus YML124C, strain tub3, active compounds read low 1 | S. cerevisiae deletion strains, locus YMR058W, strain fet3, active compounds read low 1.01 | S. cerevisiae deletion strains, locus YMR078C, strain ctf18, active compounds read low 1.01 | S. cerevisiae deletion strains, locus YMR125W, strain sto1, active compounds read low 1 | S. cerevisiae deletion strains, locus YMR129W, active compounds read low 1 | S. cerevisiae deletion strains, locus YMR205C, strain PFK2, active compounds read low 0.999 | S. cerevisiae deletion strains, locus YMR223W, strain ubp8, active compounds read low 0.997 | S. cerevisiae deletion strains, locus YMR231W, strain pep5, active compounds read low 0.98 | S. cerevisiae deletion strains, locus YMR307W, strain GAS1, active compounds read low 1.04 | S. cerevisiae deletion strains, locus YNL067W, strain RPL9B, active compounds read low 0.994 | S. cerevisiae deletion strains, locus YNL071W, strain lat1, active compounds read low 1.01 | S. cerevisiae deletion strains, locus YNL153C, strain GIM3, active compounds read low 0.999 | S. cerevisiae deletion strains, locus YNL175C, strain NOP13, active compounds read low 1 | S. cerevisiae deletion strains, locus YNL183C, strain NPR1, active compounds read low 0.971 | S. cerevisiae deletion strains, locus YNL197C, strain WHI3, active compounds read low 1.01 | S. cerevisiae deletion strains, locus YNL209W, strain ssb2, active compounds read low 0.998 | S. cerevisiae deletion strains, locus YNL224C, strain SQS1, active compounds read low 0.997 | S. cerevisiae deletion strains, locus YNL233W, strain BNI4, active compounds read low 1 | S. cerevisiae deletion strains, locus YNL248C, strain rpa49, active compounds read low 1 | S. cerevisiae deletion strains, locus YNL250W, strain rad50, active compounds read low 1 | S. cerevisiae deletion strains, locus YNL271C, strain bni1, active compounds read low 0.998 | S. cerevisiae deletion strains, locus YNL298W, strain CLA4, active compounds read low 0.98 | S. cerevisiae deletion strains, locus YNL307C, strain MCK1, active compounds read low 1.01 | S. cerevisiae deletion strains, locus YNL322C, strain KRE1 (second series), active compounds read low 0.998 | S. cerevisiae deletion strains, locus YNL322C, strain KRE1, active compounds read low 1.02 | S. cerevisiae deletion strains, locus YNR049C, strain mso1, active compounds read low 1.01 | S. cerevisiae deletion strains, locus YNR052C, strain pop2, active compounds read low 0.993 | S. cerevisiae deletion strains, locus YOL012C, strain htz1 0.725 | S. cerevisiae deletion strains, locus YOL147C, strain pex11, active compounds read low 1.01 | S. cerevisiae deletion strains, locus YOR001W, strain rrp6, active compounds read low 1.02 | S. cerevisiae deletion strains, locus YOR061W, strain CKA2, active compounds read low 1.02 | S. cerevisiae deletion strains, locus YOR069W, strain VPS5, active compounds read low 1.01 | S. cerevisiae deletion strains, locus YOR070C, strain gyp1, active compounds read low 0.972 | S. cerevisiae deletion strains, locus YOR080W, strain dia2, active compounds read low 1 | S. cerevisiae deletion strains, locus YOR083W, strain WHI5 (second series), active compounds read low 1.01 | S. cerevisiae deletion strains, locus YOR083W, strain WHI5, active compounds read low 1 | S. cerevisiae deletion strains, locus YOR106W, strain vam3, active compounds read low 1.04 | S. cerevisiae deletion strains, locus YOR136W, strain idh2, active compounds read low 1.02 | S. cerevisiae deletion strains, locus YOR144C, strain elg1, active compounds read low 1.01 | S. cerevisiae deletion strains, locus YOR184W, strain ser1, active compounds read low 1 | S. cerevisiae deletion strains, locus YOR231W, strain MKK1, active compounds read low 1.03 | S. cerevisiae deletion strains, locus YOR265W, strain rbl2, active compounds read low 0.988 | S. cerevisiae deletion strains, locus YOR270C, strain vph1, active compounds read low 1 | S. cerevisiae deletion strains, locus YOR290C, strain snf2, active compounds read low 1.01 | S. cerevisiae deletion strains, locus YOR316C, strain cot1, active compounds read low 1 | S. cerevisiae deletion strains, locus YPL051W, strain arl3, active compounds read low 0.994 | S. cerevisiae deletion strains, locus YPL055C, strain LGE1, active compounds read low 1.01 | S. cerevisiae deletion strains, locus YPL078C, strain atp4, active compounds read low 1 | S. cerevisiae deletion strains, locus YPL106C, strain sse1, active compounds read low 0.992 | S. cerevisiae deletion strains, locus YPL240C, strain hsp82, active compounds read low 1 | S. cerevisiae deletion strains, locus YPL256C, strain CLN2, active compounds read low 0.985 | S. cerevisiae deletion strains, locus YPR119W, strain clb2, active compounds read low 1.01 | S. cerevisiae deletion strains, locus YPR141C, strain kar3, active compounds read low 1.04 | S. cerevisiae deletion strains, locus YPR163C, strain tif3, active compounds read low 1 | S. cerevisiae deletion strains, locus YPR167C, strain met16, active compounds read low 1.02 | S. cerevisiae deletion strains, strain wtn01, active compounds read low 1.04 | S. cerevisiae strains, strain wild type, active compounds read low 1.01
